Screening results: PubChem, National Center for Advancing Translational Sciences (NCATS)
SW480 rereplic: induces DNA re-replication in SW480 colon adenocarcinoma cells; SW480 DNA re-replication, Hoechst DNA content imaging, 48 h; Potency, µM (series often up to 46.1 µM), actives largely listed as activators; AID 624297; 340,000 compounds, 1.8% hits; also: nearly all actives have a fitted effect of over 55% in size
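Quantitative HTS format with DMSO vehicle controls; 48 hr drug incubation at 37 C, then 40 min Hoechst staining and scanning imager measurement at 405 nm excitation.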
ELG1 DNA repair: ELG1-dependent DNA repair inhibition. HEK293T ELG1-luciferase reporter, luminescence, 16 h; DNA damage induced by 5-fluorouridine. Potency, µM (titrated, usually from 46.1 µM), most hits filed as inhibitors. 330,000 compounds, 2.3% hits; also: nearly all actives have a fitted effect of over 55% in size
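In this reporter screen, reduction of luminescence relative to DMSO vehicle indicated activity. Compounds and 5-fluorouridine were added together to 2,000 cells per well, incubated for 16 hr at 37 °C, then developed with ONE-Glo.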
ELG1 genotox: inducers of genotoxicity in HEK293T ELG1-luciferase cells. HEK293T ELG1-luciferase reporter, luminescence, 16 h. Potency, µM (doses to about 46 µM), hits mostly activators. 330,000 compounds, 1.3% hits. AID 504466; also: nearly all actives have a fitted effect of over 60% in size
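Cells (2,000/well) expressing the ELG1-luciferase fusion are dosed by pin tool and kept 16 hr at 37 °C, 5% CO2. Signal comes from ONE-Glo luciferase reagent after 30 min at room temperature.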
MCF10A rereplic: induces DNA re-replication in MCF 10a normal breast cells; MCF 10A DNA re-replication, Hoechst nuclear intensity, 48 h; Potency, µM (doses to about 46.1 µM), usual class: activators; 350,000 compounds, 2.9% hits; AID 624296; also: nearly all actives have a fitted effect of over 50% in size
p53 reactivator: restores transcriptional activity of mutant p53; H1299 p53-A138V BP100-luciferase reporter, luminescence, 24 h; Potency, µM (doses to about 92.2 µM), most hits filed as activators; 320,000 compounds, 0.063% hits; AID 504706; also: nearly all actives have a fitted effect of over 45% in size
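H1299 (p53-null), stable ts p53-A138V + BP100-Luc; 1000 cells/well, Opti-MEM/10% FBS; cpd 4 pt, 1:5; 24 h, 37 deg C, 5% CO2; detection reagent 10 min RT; luminescence.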
AT treatment: potential ataxia-telangiectasia treatments restoring KAP-1 phosphorylation. F2112 A-T fibroblasts, KAP-1 phosphorylation AlphaLISA; neocarzinostatin DNA damage 30 min before lysis. Potency, µM (top dose mostly 57.5 µM), most hits filed as activators. 320,000 compounds, 0.19% hits. AID 485349; also: nearly all actives have a fitted effect of over 45% in size
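ATM-like activity read as KAP-1 phosphorylation via AlphaLISA donor/acceptor antibody pairs after lysis and 6 hr at 25C. Cells were ATM-null patient fibroblasts (F2112, hTERT), dosed 60 min, then exposed to the DSB inducer NCS for 30 min.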
Numbers stand for hits; . = inactive; ? = inconclusive; / = not tested or not shown. Hits are enriched below; roughly 7.1% of the tested compounds scored in any of these assays. Calls follow the shape of the dose curve; as a rule, active = well fitted curve in the direction sought with a large enough effect; inconclusive = small, poorly fitted or top-dose-only effect, or another doubt; inactive = no such curve, though single readings can be large; an effect the other way counts as inactive or inconclusive.

SMILES	SW480 rereplic	ELG1 DNA repair	ELG1 genotox	MCF10A rereplic	p53 reactivator	AT treatment
COC(=O)c1cc(NC(=O)c2cccc(C(F)(F)F)c2)c(=O)oc1C/C=N/OCc1cccc(Cl)c1Cl	.	.	.	18.4µM	.	/
Cc1cccc(N2CCN(C(=O)NCc3ccc(F)cc3)CC2)c1C	.	.	.	?	.	.
COc1ccc(Cc2nc3ccc(C(=O)NC4CCOC4)cc3o2)cc1 (configuration not stated)	.	.	.	.	.	.
N#Cc1c(N)nc2c(c1-c1ccncc1)CCCCC2	.	.	.	?	.	.
O=C(c1cc(-c2ccccc2)on1)N1CCN(c2ccccc2)CC1	.	.	.	.	.	.
CN(C)C(=S)N=c1ssc(=S)n1Cc1ccccc1	5.17µM	/	/	?	/	/
CCN1C[C@@H]2[C@@H]3C(=O)N(Cc4ccccc4)C(=O)[C@@H]3[C@](C)(C(=O)OC)N2C1=NC	.	.	.	.	.	.
CCOC(=O)/C(=C/c1cn(C)c2ccccc12)NC(=O)c1ccccc1	.	.	.	.	.	.
O=[N+]([O-])c1cccc(-c2cc(-c3cc(Br)ccc3O)[nH]n2)c1	?	16µM	.	.	.	.
Nc1nc2ccccc2n1C(=O)c1ccccc1	.	?	0.651µM	.	.	.
CC1=CC=CC2=NC(=O)CC(C)(C(=O)N(CC(=O)NC3CCCC3)c3ccc(F)cc3)N12 (configuration not stated)	.	.	.	.	.	.
CCOC(=O)/C=c1\s/c(=C\c2ccc(C#N)cc2)c(=O)n1CC(=O)NCc1ccco1	.	.	.	?	.	.
O=C(Nc1ccccc1)Nc1ccc(Cl)c([N+](=O)[O-])c1	?	?	.	15µM	.	.
O=C(O)c1cc(Cl)ccc1-c1ccc(/C=C/c2cc(C(F)(F)F)[nH]c(=O)n2)o1	?	.	.	18µM	.	.
COc1ccc(/C=C(\NC(=O)c2ccc(C)cc2)C(=O)Nc2ccc(C(=O)O)cc2)cc1	.	.	.	.	.	.
O=C(OCC(=O)N1CCC(Cc2ccccc2)CC1)c1ccc(CO)cc1	.	.	.	.	.	.
COC(=O)c1ccc(Cl)c(NS(=O)(=O)c2ccc3c(c2)OCCO3)c1	18µM	.	.	?	.	.
CCc1ccc2[nH]c(C(=O)N(C)c3ccc(F)cc3F)cc2c1	.	.	.	.	.	.
C=C(C)CN(CC)C(=O)CN1C(=O)NC2(CCCc3ccccc32)C1=O (configuration not stated)	.	.	.	.	.	.
C/C(=N\NC(=O)COc1ccc(C(C)(C)C)cc1)c1ccc(N2CCOCC2)cc1	.	.	.	9.2µM	.	.
CCOc1ccc(NS(=O)(=O)c2ccc(-c3cnc(C4CC4)o3)cc2)cc1	.	?	.	6.51µM	.	.
CCCCn1c(SCC(=O)Nc2nnc(C)s2)nc2c1c(=O)n(C)c(=O)n2C	.	.	.	.	.	/
O=C(NCC(c1cccs1)N1CCOCC1)c1cc(S(=O)(=O)N2CCOCC2)ccc1F (configuration not stated)	3.26µM	.	.	.	.	.
CCCCn1c(=NC(=O)c2ccco2)c(C(=O)OCC)cc2c(=O)n3cccc(C)c3nc21	18µM	.	.	6.5µM	.	.
COc1cccc(-c2nc(CS(=O)(=O)CC(=O)Nc3cc(F)ccc3F)c(C)o2)c1	.	18.3µM	.	.	.	.
COc1ccc(-c2cc(C(=O)OCC(=O)c3cccc([N+](=O)[O-])c3)c3cc(C)ccc3n2)cc1	.	.	.	18µM	.	.
CCCCCC(=O)N/N=C/c1ccc([N+](=O)[O-])o1	8.91µM	/	/	.	/	/
CN1CCOc2ccc(S(=O)(=O)N3CCN(S(=O)(=O)c4c(F)cccc4F)CC3)cc21	/	/	/	/	/	.
Cc1cccc(N2CCN(C(=O)CCNS(=O)(=O)c3ccc4c(c3)CCC(=O)N4)CC2)c1C	.	11µM	.	.	.	.
